Source: PubChem BioAssay (NCI)
The panel holds about 79,000 compounds, 15% with a hit somewhere; the sample as a whole holds those more often. A number with no mark means an inactive call. Calls of active or inactive are those of the source. Cut-off read from the data, not from the text of the source: active = growth inhibition above about 70%; inactive = the rest.

Experiment: NCI Yeast Anticancer Drug Screen. Data for the rad50 strain (AID 155);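 note: 0% = growth of vehicle-only cultures of the same strain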
Details: S. cerevisiae rad50 strain growth inhibition; at 50.0 µM; stronger effect = higher value
Protocol: Growth inhibition of yeast strains with defined genetic alterations is measured as a screen for potential anti-cancer activity. Selected strains with alterations in DNA damage repair or cell cycle control were exposed to compounds and growth inhibition was measured relative to vehicle treated controls. The strain used in this assay is rad50

**Q.** With `CC1CCCCN1CCCO` (stereo not given) as the compound, how does the growth inhibition read?
**A.** Its growth inhibition is 14.6%.

**Q.** Which growth inhibition does the source give for `O=C(O)CC(NC(=O)CP(=O)(O)O)C(=O)O` (stereo not given) here?
**A.** Its growth inhibition is -9.4%.

**Q.** Which growth inhibition does the source give for `CC(O)(c1ccc(OCCC[N+](C)(C)C)cc1)C(C)(O)c1ccc(OCCC[N+](C)(C)C)cc1` (stereo not given) here?
**A.** The growth inhibition was -25.5%.

**Q.** Which growth inhibition does the source give for `OC1c2ccccc2-c2ccc(N(Cc3ccccc3)Cc3ccccc3)cc21` (stereo not given) here?
**A.** The growth inhibition was 6.95%.

**Q.** Which growth inhibition does the source give for `CC1(C)OC(=C(C#N)C#N)C(C#N)=C1/C=C/c1ccncc1` here?
**A.** Its growth inhibition is 25.7%.

**Q.** Which growth inhibition does the source give for `CCOC(=O)c1cc(C)nc(Cl)c1[N+](=O)[O-]` here?
**A.** The growth inhibition was 19.4%.

**Q.** Which growth inhibition does the source give for `Cc1cccc(N2CCN(c3ccc4nonc4c3[N+](=O)[O-])CC2)c1` here?
**A.** The growth inhibition was -5.05%.

**Q.** Which growth inhibition does the source give for `COc1cc([N+](=O)[O-])c(OC)cc1N` here?
**A.** Its growth inhibition is 2.45%.

**Q.** With `Cc1ccc(S(=O)(=O)NNC(=O)c2cc(C(=O)NNS(=O)(=O)c3ccc(C)cc3)c(C)nc2C)cc1` as the compound, how does the growth inhibition read?
**A.** The growth inhibition was -1.95%.

**Q.** With `O=S1(=O)c2ccccc2N(O)C2=NCCN21` as the compound, how does the growth inhibition read?
**A.** Its growth inhibition is -50.1%.

**Q.** With `C#CC1(NC(=O)c2ccccc2C(=O)Nc2cccc(C(F)(F)F)c2)CCCCC1` as the compound, how does the growth inhibition read?
**A.** The growth inhibition was -12.9%.

**Q.** With `CCCc1c(O)c(=O)c2c(OC)cc(OC)c3c4c(OC)cc(OC)c5c(=O)c(O)c(CCC)c(c1c23)c54` as the compound, how does the growth inhibition read?
**A.** Its growth inhibition is 86.1% (active).

**Q.** Which growth inhibition does the source give for `O=c1c(-c2ccccc2)c2oc(c1-c1ccccc1)CS(=O)(=O)CCC2` here?
**A.** Its growth inhibition is 21.9%.

**Q.** With `CCOC(=O)C1CSCN1C(C)=O` (stereo not given) as the compound, how does the growth inhibition read?
**A.** Its growth inhibition is -33.4%.

**Q.** For `O=C(O)CCSC1=NCCN1`, which growth inhibition is on record?
**A.** The growth inhibition was -32.8%.

**Q.** With `O=C1CC2CCCCC2=C1O` (stereo not given) as the compound, how does the growth inhibition read?
**A.** The growth inhibition was 18.4%.

**Q.** With `COc1ccccc1CNCCCCCNCCCCCCCCCCNCCCCCNCc1ccccc1OC` as the compound, how does the growth inhibition read?
**A.** The growth inhibition was -32.4%.

**Q.** For `CC(=O)NNC(=S)N/C=C(\C#N)C(=O)c1ccc2ccccc2c1`, which growth inhibition is on record?
**A.** Its growth inhibition is -59.4%.

**Q.** For `Cc1cc(C)c(C#[N+][O-])c(C)c1C#[N+][O-]`, which growth inhibition is on record?
**A.** Its growth inhibition is 5.9%.

**Q.** With `Cn1c(=O)c2[nH]c(CCNC(=O)c3ccccc3)nc2n(C)c1=O` as the compound, how does the growth inhibition read?
**A.** Its growth inhibition is 2.05%.

**Q.** With `COc1ccc2nc3cc(Cl)ccc3c(NCCC3CCCN4CCCCC34)c2c1` (stereo not given) as the compound, how does the growth inhibition read?
**A.** The growth inhibition was 33%.

**Q.** With `Cc1cccc(C(=O)N(C)C)c1` as the compound, how does the growth inhibition read?
**A.** Its growth inhibition is -0.7%.

**Q.** With `Cc1ccc(C(=O)C2CC2c2ccccc2)cc1` (stereo not given) as the compound, how does the growth inhibition read?
**A.** Its growth inhibition is 6.05%.

**Q.** For `CC(=O)c1cc(C)c(O)c(C)c1`, which growth inhibition is on record?
**A.** Its growth inhibition is -4.25%.

**Q.** For `CCc1ccc(OC(C)=O)cc1`, which growth inhibition is on record?
**A.** Its growth inhibition is 12.5%.

**Q.** Which growth inhibition does the source give for `O=C(O)C1[N-]CCNC1C(=O)O.[O]=[V][OH]` (stereo not given) here?
**A.** The growth inhibition was -10.7%.

**Q.** With `N#Cc1nc(CC(=O)c2ccncc2)c(CC(=O)c2ccncc2)nc1C#N` as the compound, how does the growth inhibition read?
**A.** The growth inhibition was 8%.

**Q.** Which growth inhibition does the source give for `CCOC(=O)CCOc1ccccc1` here?
**A.** The growth inhibition was 8%.

**Q.** For `COC(=O)CNC(=O)Nc1cc(N2C(=O)ON3C2C(C)(C)N(O)C3(C)C)ccc1C` (stereo not given), which growth inhibition is on record?
**A.** Its growth inhibition is 2.95%.

**Q.** With `C=C(Br)CN(C(C)=O)C1CCCCC1` as the compound, how does the growth inhibition read?
**A.** The growth inhibition was -9.2%.

**Q.** For `Cc1ccc([N+](=O)[O-])cc1N=C=O`, which growth inhibition is on record?
**A.** The growth inhibition was -38.5%.

**Q.** For `CN1C(=O)OC2C3NC(=O)OC3C(O)C(O)C21` (stereo not given), which growth inhibition is on record?
**A.** The growth inhibition was -7.85%.

**Q.** Which growth inhibition does the source give for `COc1cnc(NS(=O)(=O)c2ccc(N)cc2)nc1` here?
**A.** Its growth inhibition is -12.2%.

**Q.** With `CC(=O)Nc1ccc(/C=C2\N=C(c3ccccc3)OC2=O)cc1` as the compound, how does the growth inhibition read?
**A.** Its growth inhibition is 15.9%.

**Q.** Which growth inhibition does the source give for `CCN(CC)CCCCCCCNc1nccc2ccccc12` here?
**A.** Its growth inhibition is 31.1%.

**Q.** For `CCN(CC)C(=O)C1CCNCC1`, which growth inhibition is on record?
**A.** The growth inhibition was -12.3%.

**Q.** For `CCCCCCCCCCCCC(F)C(=O)OCC1OC(n2cc(C)c(=O)[nH]c2=O)CC1N=[N+]=[N-]` (stereo not given), which growth inhibition is on record?
**A.** Its growth inhibition is 3.25%.

**Q.** With `O=c1ccnc2c1ccc1[nH]cccc12` as the compound, how does the growth inhibition read?
**A.** Its growth inhibition is 1.35%.

**Q.** Which growth inhibition does the source give for `Cc1nc(N(CCO)CCO)c2sc(=S)n(-c3ccccc3)c2n1` here?
**A.** Its growth inhibition is -35.5%.

**Q.** For `CN1CCc2[nH]nc(-c3n[nH]c4c3CN(C)CC4)c2C1`, which growth inhibition is on record?
**A.** Its growth inhibition is 15.8%.
